# Hit rate of the full screen: of about 340,000 compounds, about 280 (0.082%) were called active.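 How the source made its calls: active means percent activation above the mean of all tested compounds plus 3 SD (cut at about 19% in these data); inactive means the rest.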 Many of the other results were omitted from the sample, so actives are more common in it than they were.
# Target: cAMP-dependent protein kinase type I-alpha regulatory subunit (Bos taurus) + cAMP-dependent protein kinase catalytic subunit beta (Mus musculus) (UniProt P00514+P68181)
# Test: activators of PKA-R1A holoenzyme, primary screen, biochemical, fluorescence polarization, Cy5-IP20, bovine R1A, mouse PKAc (AID 504707)
# Conditions: PKA-R1A dissociation, at 11.4 µM, stronger effect = higher value, scaled: DMSO 0%, 113 µM cGMP 100%
row,SMILES,activation
1,O=C(COc1ccc(Br)cc1)OCC(=O)c1ccc[nH]1,-8.33% (inactive)
2,CC(C)n1ncc2c(C(=O)N3CCN(Cc4cccs4)CC3)cc(C3CC3)nc21,1.11% (inactive)
3,COCC(=O)N(C)C[C@H]1Oc2cc(Br)ccc2S(=O)(=O)N([C@H](C)CO)C[C@H]1C,-4.65% (inactive)
4,O=C(NCCOc1ccccc1)c1ccccc1F,-12.1% (inactive)
5,Cc1ccccc1NC(=O)Cc1nc(COC(=O)CNC(=O)c2ccc(Cl)cc2Cl)cs1,4.88% (inactive)
6,CC1C(=O)N(Cc2cn(CC3CCCCC3)nn2)CCS(=O)(=O)N1Cc1ccc(-c2cccc(N(C)C)c2)cc1 (stereo not drawn),-4.48% (inactive)
7,Cc1ccn(C(CC(=O)c2ccc(Br)cc2)C(=O)O)n1 (stereo not drawn),-7.77% (inactive)
8,CCc1nnc(NC(=O)c2ccco2)s1,-1.79% (inactive)
9,CC(C)CCNc1nc(N2CCCC2)c2c(c1C#N)CCN(C)C2,6.18% (inactive)
10,Cc1ccc(NC(=O)COC(=O)CN2CCSC2=O)cc1F,-5.13% (inactive)
11,COc1ccc(NC(=O)C[C@H]2C(=O)N(CCc3ccccc3)C[C@@H]2C)cc1,-0.95% (inactive)
12,CCOC(=O)C1(O)CC(C)=NN1C(=O)c1cccc(Br)c1 (stereo not drawn),-8.67% (inactive)
13,COc1ccc(CN2CC(C(=O)NC3CCCCC3)CC2=O)cc1 (stereo not drawn),6.81% (inactive)
14,CC1(c2cccc(N)c2)OCCO1,-5.54% (inactive)
15,CCC(=O)N1CCc2cc(S(=O)(=O)CCC(=O)N3CCN(c4ccccc4F)CC3)ccc21,2.69% (inactive)
16,O[C@H]1CN(Cc2cccs2)[C@@H](c2ccc(Cl)cc2)C[C@@H]1n1cc(C2CC2)nn1,-6.87% (inactive)
17,CCN(CC)C(=O)C1=C(C)N(Cc2ccc(F)cc2)C(=O)C(CC(=O)NC2CCCC2)C1 (stereo not drawn),12.1% (inactive)
18,N#Cc1ccc(OCC(=O)Nc2nc(-c3ccccn3)cs2)cc1,8.97% (inactive)
19,CCOc1ccc(NC(=O)CN(C)C(=O)Cn2c(=O)cnc3ccccc32)cc1OCC,-7.12% (inactive)
20,Cc1ccc(S(=O)(=O)N2C[C@H]3C(=O)C[C@@H](c4cccc5ccccc45)N(S(=O)(=O)c4ccc(C)cc4)[C@H]3C[C@H]2c2ccc(Cl)cc2)cc1,1.48% (inactive)
21,Cc1onc(-c2ccccc2)c1-c1nnc(COC(=O)c2ccc(N(C)C)cc2)o1,11.8% (inactive)
22,CCc1ccccc1OCC(=O)Nc1nnc(C2CC2)s1,8.59% (inactive)
23,C[C@@H]1CCCCO[C@H](CN(C)Cc2ccccc2)[C@@H](C)CN([C@H](C)CO)C(=O)c2cc(NS(=O)(=O)c3ccc(Cl)cc3)ccc2O1,-4.59% (inactive)
24,Cc1ccc(CCNC(=O)c2ccc3nc4ccccc4c(=O)n3c2)cc1,1.64% (inactive)
25,CCCn1c(N)c(C(=O)CSc2nnc(Cc3cccs3)n2C2CC2)c(=O)[nH]c1=O,9.54% (inactive)
26,CCOc1cc(C(=O)Nc2ccc(S(=O)(=O)Nc3cnc4ccccc4n3)cc2)cc(OCC)c1OCC,-1.58% (inactive)
27,COc1ccc(S(=O)(=O)N(C)C)cc1NC(=O)COC(=O)c1n[nH]c2ccccc12,0.55% (inactive)

row,SMILES,activation
1,CCn1c(SCC(=O)N(C)C2CCS(=O)(=O)C2)nnc1-c1cccs1 (stereo not drawn),0.15% (inactive)
2,CCOc1ccc(CCNC(=O)COC(=O)c2ccc(C)c(S(=O)(=O)N3CCOCC3)c2)cc1OCC,-10.3% (inactive)
3,CC(C)CCC(=O)Nc1cc(S(=O)(=O)N2CCOCC2)ccc1N1CCCC1,-1.93% (inactive)
4,CC(C)NC(=O)Nc1ccc2c(c1)C(=O)N([C@H](C)CO)C[C@H](C)[C@@H](CN(C)Cc1ccc(C(F)(F)F)cc1)OCCCC[C@@H](C)O2,3.01% (inactive)
5,Cc1cc(/C=C2/SC(=O)N(CC(=O)N3CCCC3)C2=O)c(C)n1C,-2.71% (inactive)
6,CC1(C)NC(=O)N(CC(=O)Nc2ccc(-c3ccccc3)cc2)C1=O,-8.93% (inactive)
7,O=C(ON=C1CCN(S(=O)(=O)c2ccccc2)CC1)c1ccc(Cl)cc1,6.75% (inactive)
8,COCCNC(=O)CSc1nc(N)c(NC(=O)c2ccco2)c(=O)[nH]1,5.93% (inactive)
9,Cc1cccc(C(=O)OCC(=O)Nc2sccc2C(N)=O)c1C,3.56% (inactive)
10,CC1CCCC(NC(=O)COC(=O)c2ccccc2C(=O)N(C)C2CCCCC2)C1C (stereo not drawn),4.19% (inactive)
11,COc1ccc(Cl)cc1NC(=O)CN(C)C(=O)c1cn(-c2ccccc2)nc1-c1cccs1,-7.71% (inactive)
12,C#CCN(C[C@H]1[C@H](OC(=O)NC2CCCC2)[C@H](OC(=O)NC2CCCC2)C[C@H]2C(=O)N(c3ccccc3)C(=O)[C@@H]12)S(=O)(=O)c1ccc(C)cc1,7.98% (inactive)
13,O=C(NN=Cc1ccc2c(c1)CCC2)c1ccccc1O,10.6% (inactive)
14,CC1=C(C(=O)N(C)C)CC(CC(=O)NCCc2ccccn2)C(=O)N1CCC1=CCCCC1 (stereo not drawn),3.98% (inactive)
15,C#Cc1cc(N2CCN(C(=O)c3ccoc3)CC2)n2nc(-c3cccc(Cl)c3)cc2n1,-0.28% (inactive)
16,CC(=O)Nc1ccc2c3c(ccc([N+](=O)[O-])c13)CC2,1.42% (inactive)
17,Cc1ccc([C@H]2C[C@H](O)[C@@H](n3cc(COC(=O)c4ccccc4)nn3)CN2CC2CCCCC2)cc1,-14.8% (inactive)
18,CC(C)N(C(=O)CSc1nnc(NC2CC2)s1)c1ccccc1,-3.79% (inactive)
19,COC(=O)C[C@H]1C[C@@H]2c3cc(NC(=O)Nc4ccccc4)ccc3O[C@@H]2[C@@H](CO)O1,1.1% (inactive)
20,CCCCCC(=O)N1C[C@H](O)[C@@H](n2cc(COC(=O)c3ccccc3)nn2)C[C@@H]1c1ccc(C)cc1,1.28% (inactive)
21,Nc1nonc1-n1nnc(C(=O)N/N=C/c2ccc(Cl)cc2)c1-c1ccc2c(c1)OCO2,-7.77% (inactive)
22,Cc1ccccc1N1CC(C(=O)Nc2nnc(SCCC3OCCO3)s2)CC1=O (stereo not drawn),-0.56% (inactive)
23,COc1ccccc1N1CC(C(=O)Nc2nnc(SCC(=O)NC(C)C)s2)CC1=O (stereo not drawn),24.3% (active)
24,O=C1CC[C@@H](C(=O)N2CSC[C@@H]2C(=O)Nc2ccc(C(F)(F)F)cc2)N1,0.56% (inactive)
25,CC1CN(C(=O)c2cccc(NS(=O)(=O)c3ccc(Br)cc3)c2)CC(C)O1 (stereo not drawn),-7.05% (inactive)
26,O=C(Nc1ccc(Cl)cn1)c1ccccc1-c1ccccc1,-2.35% (inactive)
